In PubChem BioAssay:

These compounds were tested against Torsin-1A-interacting protein 1 (Homo sapiens) (UniProt Q5JTV8) (assay: compound microarray binding of lysate hLAP1 – cell lysate, small-molecule microarray, COS7 lysate, 635/667 nm fluorescence, primary screen (AID 1116)). Conditions: 635 nm fluorescence, higher = more signal.
Chain of Torsin-1A-interacting protein 1 (Homo sapiens) (Q5JTV8 whole entry, looked up): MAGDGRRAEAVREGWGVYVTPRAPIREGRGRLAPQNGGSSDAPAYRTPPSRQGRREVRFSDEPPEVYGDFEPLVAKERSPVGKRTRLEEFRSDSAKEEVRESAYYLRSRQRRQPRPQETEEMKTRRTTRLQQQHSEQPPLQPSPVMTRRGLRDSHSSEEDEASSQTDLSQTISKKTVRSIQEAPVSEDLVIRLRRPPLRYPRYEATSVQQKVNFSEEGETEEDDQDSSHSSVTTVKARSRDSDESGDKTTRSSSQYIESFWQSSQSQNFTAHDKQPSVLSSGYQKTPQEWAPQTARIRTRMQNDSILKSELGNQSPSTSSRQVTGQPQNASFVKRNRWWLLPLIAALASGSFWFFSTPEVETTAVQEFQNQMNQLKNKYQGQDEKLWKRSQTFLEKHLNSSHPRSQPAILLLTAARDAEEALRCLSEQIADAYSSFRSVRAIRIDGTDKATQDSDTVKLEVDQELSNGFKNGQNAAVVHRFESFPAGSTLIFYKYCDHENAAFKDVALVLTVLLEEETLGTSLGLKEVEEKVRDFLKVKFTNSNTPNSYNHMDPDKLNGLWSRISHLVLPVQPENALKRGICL

Point of comparison: `CO[C@H]1COC(=O)[C@H](C)NC(=O)CC=C[C@@H](C)[C@H](NS(=O)(=O)c2ccc(C)cc2)COC(=O)[C@@H](OCc2ccccc2)C=C[C@@H]1C`, composite z-score -0.141. Against it:
- CC(=O)Nc1ccc([C@H]2[C@H](C)CC[C@H]3C(=O)N4[C@@H](CC[C@@H](C)[C@@H]4c4ccc(NC(C)=O)cc4)C(=O)N32)cc1 — higher, 0.424
- C=CCN(C(=O)C1N(c2ccc(CCO)cc2)C(=O)C2C(C(=O)O)C3C=CC21O3)C(C)(C)C (centres undefined) — higher, 1.71
- COCCCNC(=O)[C@@]1(Sc2ccc(C)cc2)CC(=O)N(Cc2cc(C(F)(F)F)cc(C(F)(F)F)c2)[C@@H]1c1ccc(CO)cc1I — higher, 0.339
- CO[C@H]1COC(=O)CC=C[C@H](C)[C@@H](OC)COC(=O)[C@H](Cc2ccccc2)NC(=O)CC=C[C@@H]1C — lower, -0.272
- COCCOC(=O)N1C(=O)[C@@]2(c3cc(C#CCCO)ccc31)[C@H](C(=O)N1CCCCCCC1)[C@H]1C(=O)O[C@H](c3ccccc3)[C@H](c3ccccc3)N1[C@@H]2c1ccc(O)cc1 — higher, 2.56
- Cc1ccc(N2C(=O)c3ccccc3[C@@H](C(=O)NCc3ccccc3)[C@@H]2c2ccc(CO)cc2)nc1 — higher, 0.776
- O=C1C2C=CC(C(O)C(c3ccccc3)c3ccccc3)N(Nc3ccc([N+](=O)[O-])cc3)C2C(=O)N1c1ccccc1 (centres undefined) — higher, 0.935

Each compound was assayed against Alpha-bungarotoxin (Bungarus multicinctus) (UniProt P60615) (assay: compounds binding labelled alpha-BTX control protein – biochemical, small-molecule microarray, Alexa647 label, 635/667 nm fluorescence, artefact control for SMM control protein annotation, profiling panel (AID 1117)). Conditions: alpha-BTX-A647 binding fluorescence, higher = more signal.
Chain of Alpha-bungarotoxin (Bungarus multicinctus) (P60615 whole entry, looked up): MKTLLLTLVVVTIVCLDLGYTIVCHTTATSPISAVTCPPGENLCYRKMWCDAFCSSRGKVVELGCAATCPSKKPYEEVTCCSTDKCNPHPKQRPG

Point of comparison: `C=C(COC)/C(=C/C[C@H](OC(C)=O)c1ccc(OCCO)cc1)c1cnc2ccccc2c1`, composite z-score 1.56. Against it:
- CO[C@H]1COC(=O)[C@@H](C)COC(=O)[C@H](Cc2ccccc2)NC(=O)CC=C[C@H]1C — lower, 0.0209
- C=CCC(OC(C)=O)[C@@H]1[C@@H](N(Cc2cccc3ccccc23)C(=O)c2ccc(C)cc2)c2cc(OCCCO)ccc2N1C(=O)c1ccc(-c2ccccc2)cc1 (some centres undefined) — lower, -0.218
- CC(C)[C@H]1NC(=O)[C@@]23C(=O)N[C@@H](Cc4ccccc4)C2[C@H](C)[C@@]2(C)O[C@H]2C3/C=C/C/C=C\CNC(=O)[C@H](C)NC1=O (some centres undefined) — lower, -1.12
- CO[C@H]1COC(=O)[C@@H](Cc2ccccc2)NC(=O)[C@@H](C)COC(=O)CC=C[C@@H]1C — lower, -0.39
- CN1CCC(CCCO)=CC1C1CC1 (centres undefined) — lower, -0.234
- CC(C)[Si]1(C(C)C)OCc2cc(C3CC3)nc(-c3ccccc3)c21 — lower, -0.249
- O=C1c2ccccc2[C@](Cc2ccccc2I)(C(=O)O)[C@H](c2ccc(CO)cc2)N1C1CCCCC1 — lower, 1.53
- C[C@@H]1NC(=O)CC=C[C@@H](C)[C@@H]2C=C[C@H](O)[C@@H](COC(=O)[C@H](C)NC(=O)CC=C[C@@H](C)[C@@H]3C=C[C@H](O)[C@@H](COC1=O)O3)O2 — lower, -0.64
- C=CCc1cccc([C@@H]2[C@@H](C)CC[C@H]3C(=O)N4[C@H](c5cccc(CC=C)c5)[C@@H](C)CC[C@H]4C(=O)N23)c1 — higher, 1.88
- C=CC[C@@]12N=C(c3ccc(OCCCO)cc3)O[C@@H]1c1ccccc1CN(Cc1ccccc1)C2=O — the same, 1.56
- COc1ccc([C@H]2C[C@H]3C(Br)=C[C@]2(OC)C(=O)[C@]32CO2)cc1 — lower, -0.268
- C=CCOC(=O)[C@@H]1[C@H]2C(=O)O[C@H](c3ccccc3)[C@H](c3ccccc3)N2[C@H](c2ccc(OCCOC(=O)[C@H]3C[C@H]4C(=O)N5CCC[C@H]5C(=O)N4[C@H]3c3ccc(O)cc3)cc2)[C@@]12C(=O)Nc1ccccc12 — lower, 1.33
- CC(=O)NCCCC[C@@H]1NC(=O)[C@@H]2C[C@H](C(=O)NCc3ccc(F)cc3)[C@H](c3cccc(OCCO)c3)N2C1=O — lower, -0.86
- O=C(CS)NCCCCCNC(=O)[C@H]1C[C@H]2C(=O)N3CCC[C@H]3C(=O)N2[C@H]1c1ccc(O)cc1 — lower, -1.3
- COc1cc([C@@H]2N[C@H](C(=O)O)Cc3c2[nH]c2ccccc32)cc(OC)c1OC — lower, 0.441
- C=CC[C@@]1(C(=O)N2CCOCC2)N=C(c2ccc(OCCCO)cc2)O[C@@H]1c1ccccc1 — higher, 2.84
- COCCOC(=O)N1C(=O)[C@@]2(c3cc(C#CC4=CCCCC4)ccc31)[C@H](c1ccc(O)cc1)N1[C@H](c3ccccc3)[C@H](c3ccccc3)OC(=O)[C@H]1[C@@H]2C(=O)N1CCCCCCC1 — higher, 1.69
- COCCOC(=O)N1C(=O)[C@@]2(c3cc(C#CC4=CCCCC4)ccc31)[C@H](C(=O)NC[C@H](O)c1ccccc1)[C@H]1C(=O)O[C@H](c3ccccc3)[C@H](c3ccccc3)N1[C@@H]2c1ccccc1OCCO — higher, 2.18
- C=CC[C@]1(C(=O)NCC(O)CO)N=C(c2ccc(OCCCO)cc2)O[C@H]1c1ccccc1 (some centres undefined) — lower, 1.29
- C=CCC(OC(C)=O)[C@@H]1[C@@H](N(Cc2cc3ccccc3o2)C(=O)c2ccc(C)cc2)c2cc(OCCCO)ccc2N1C(=O)c1ccc2ccccc2n1 (some centres undefined) — lower, 0.432
- CC(C)NC(=O)[C@@]1(Cc2ccccc2I)c2ccccc2C(=O)N(C2CCCCC2)[C@H]1c1ccc(CO)cc1 — lower, 1.32
- C=C[C@H](OC)[C@@H](OC(=O)Nc1ccc(SC)cc1)c1ccc(OC)c(O)c1 — lower, -0.508
- CCc1cccc(NC(=O)O[C@H]2[C@H](OC(=O)Nc3ccccc3)[C@@H](OC(=O)Nc3ccccc3)[C@@H](OC)O[C@@H]2CO)c1 — lower, 1.2
- COCCOC(=O)N1C(=O)[C@@]2(c3cc(C#CCC(C(=O)OC)C(=O)OC)ccc31)[C@H](C(=O)N1CCN(c3ncccn3)CC1)[C@H]1C(=O)O[C@H](c3ccccc3)[C@H](c3ccccc3)N1[C@@H]2c1ccc(O)cc1 — higher, 1.71
- COc1ccc(-c2cc3c(c(-c4ccccc4)n2)[Si](C(C)C)(C(C)C)O[C@H]3c2ccccc2)cn1 — lower, 0.599
- CCC(=O)[C@]12O[C@@]3([C@@H]4C(=O)OCC[C@@H]41)N(Cc1ccccc1)C(C)=C(C(=O)OC)[C@@H](c1ccccc1)N3C2=O — lower, -0.621
- CO[C@@H]1COC(=O)[C@H](C)NC(=O)CC=C[C@@H](C)[C@H](NS(=O)(=O)c2ccc(C)cc2)COC(=O)CC=C[C@@H]1C — lower, -0.573
- CC(=O)Nc1ccc([C@H]2[C@H](C)CC[C@H]3C(=O)N4[C@@H](CC[C@@H](C)[C@@H]4c4ccc(NC(C)=O)cc4)C(=O)N32)cc1 — lower, 0.884
- C=CCN(C(=O)C1N(c2ccc(CCO)cc2)C(=O)C2C(C(=O)O)C3C=CC21O3)C(C)(C)C (centres undefined) — lower, -2.69
- CO[C@H]1COC(=O)[C@H](C)NC(=O)CC=C[C@@H](C)[C@H](NS(=O)(=O)c2ccc(C)cc2)COC(=O)[C@@H](OCc2ccccc2)C=C[C@@H]1C — lower, -0.606
- COCCCNC(=O)[C@@]1(Sc2ccc(C)cc2)CC(=O)N(Cc2cc(C(F)(F)F)cc(C(F)(F)F)c2)[C@@H]1c1ccc(CO)cc1I — lower, -0.489
- CO[C@H]1COC(=O)CC=C[C@H](C)[C@@H](OC)COC(=O)[C@H](Cc2ccccc2)NC(=O)CC=C[C@@H]1C — lower, -1.24
- COCCOC(=O)N1C(=O)[C@@]2(c3cc(C#CCCO)ccc31)[C@H](C(=O)N1CCCCCCC1)[C@H]1C(=O)O[C@H](c3ccccc3)[C@H](c3ccccc3)N1[C@@H]2c1ccc(O)cc1 — lower, 1.45
- Cc1ccc(N2C(=O)c3ccccc3[C@@H](C(=O)NCc3ccccc3)[C@@H]2c2ccc(CO)cc2)nc1 — lower, -0.326
- O=C1C2C=CC(C(O)C(c3ccccc3)c3ccccc3)N(Nc3ccc([N+](=O)[O-])cc3)C2C(=O)N1c1ccccc1 (centres undefined) — lower, 1.42
